# From publication PMC4336329 (PLoS ONE, 2015)
# About 14,000 (4.5%) of roughly 310,000 compounds showed an effect of 50% or more. The effect is printed as a negative number. Many of the other results were omitted from the sample, so strong results are more common in it than they were.
# Biological target: human ether-à-go-go-related gene (hERG) potassium channel (human, UniProt Q12809)
# Assay: primary screen, population patch clamp on CHO cells stably expressing hERG; higher = less effect of the substance
# 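Also: peak tail current of the secondary pulse compared with the same well before compound.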
# Chain of human ether-à-go-go-related gene (hERG) potassium channel (Q12809 whole entry, looked up): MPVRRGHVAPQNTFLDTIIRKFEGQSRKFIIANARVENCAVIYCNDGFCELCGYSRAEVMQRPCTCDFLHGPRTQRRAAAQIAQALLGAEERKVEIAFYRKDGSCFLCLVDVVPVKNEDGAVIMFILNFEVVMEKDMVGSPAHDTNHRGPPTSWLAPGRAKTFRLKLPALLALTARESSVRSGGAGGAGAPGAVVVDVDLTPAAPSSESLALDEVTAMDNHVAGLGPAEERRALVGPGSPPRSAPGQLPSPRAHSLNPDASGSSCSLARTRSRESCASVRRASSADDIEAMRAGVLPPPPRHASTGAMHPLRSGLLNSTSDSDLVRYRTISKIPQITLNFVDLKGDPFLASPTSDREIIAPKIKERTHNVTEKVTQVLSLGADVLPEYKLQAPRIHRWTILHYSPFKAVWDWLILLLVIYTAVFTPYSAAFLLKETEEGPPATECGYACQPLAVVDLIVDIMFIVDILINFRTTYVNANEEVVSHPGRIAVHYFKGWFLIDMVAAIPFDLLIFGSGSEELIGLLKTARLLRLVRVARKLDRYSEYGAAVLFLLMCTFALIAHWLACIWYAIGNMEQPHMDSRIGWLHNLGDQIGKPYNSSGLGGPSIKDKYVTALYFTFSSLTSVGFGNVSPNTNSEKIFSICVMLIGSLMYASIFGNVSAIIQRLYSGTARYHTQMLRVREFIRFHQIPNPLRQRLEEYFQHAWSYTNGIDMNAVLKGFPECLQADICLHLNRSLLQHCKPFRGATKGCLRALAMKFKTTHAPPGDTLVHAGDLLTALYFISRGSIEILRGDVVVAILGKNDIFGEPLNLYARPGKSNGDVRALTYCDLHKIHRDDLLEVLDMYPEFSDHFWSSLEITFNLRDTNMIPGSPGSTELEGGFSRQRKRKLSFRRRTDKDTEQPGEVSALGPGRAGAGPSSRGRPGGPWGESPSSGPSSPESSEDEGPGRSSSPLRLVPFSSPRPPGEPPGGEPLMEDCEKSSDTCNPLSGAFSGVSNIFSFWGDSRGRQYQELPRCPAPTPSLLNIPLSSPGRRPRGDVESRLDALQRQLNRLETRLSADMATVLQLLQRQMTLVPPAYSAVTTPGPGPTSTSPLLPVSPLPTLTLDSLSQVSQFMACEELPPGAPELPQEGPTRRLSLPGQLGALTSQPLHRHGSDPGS
row,Structure (SMILES),"hERG current change (%, negative = inhibition) at 10uM"
1,COc1ccccc1-c1cc(C(=O)Nc2cc(C)nn2-c2ccccc2)no1,17%
2,O=C(C1CC=CCC1)N1CCC(CO)(Cc2ccc(Cl)cc2)CC1 (stereo not shown),-7.77%
3,COc1cccc(OCCOc2ccc(/C=C3/SC(=S)NC3=O)cc2)c1,23%
4,COc1cccc(OC)c1C(=O)N1CCN(Cc2ccccc2C)CC1,-0.823%
5,CC(=O)Nc1ccc(S(=O)(=O)Nc2nc(CN3CCOCC3)nc3sc4c(c23)CCCC4)cc1,-4%
6,CN(C)c1ccc(CNc2ccc3c(c2)ncn3C(C)(C)C)cc1,-27.2%
7,Cc1ccc(NC(=O)CCSc2nnc(C)o2)cc1,2.48%
8,Cc1ccc(C(=O)N/C(=C/c2ccc(-c3cccc([N+](=O)[O-])c3)o2)C(=O)NCCCN(C)C)cc1,-80%
9,Cc1ccc(C)c(N/C(N)=N/c2nc(C)cc(C)n2)c1,-34.2%
10,O=C(NC1CC1)C1CCN(C2CCN(C(=O)c3ccc(C(F)(F)F)cc3)CC2)CC1,-56.4%
11,CCOC(=O)c1ccc(N=C2C(=S)N(c3ccc(C(=O)OCC)cc3)C(=N)N2/N=C/c2ccccc2)cc1,-52.7%
12,CCC1CCCCN1C(=O)CSc1nnc(CNC(=O)c2c(F)cccc2Cl)o1 (stereo not shown),10.7%
13,CCN(CC(=O)NCc1cccs1)C(=O)COc1ccc(C(C)=O)cc1,-45.1%
14,Cc1ccc2sc(N(CCN(C)C)C(=O)c3ccc4ccccc4c3)nc2c1C.Cl,18.7%
15,CN1CCC(N(C)CC(O)c2ccccc2)CC1.O=C(O)C(=O)O (stereo not shown),-6.05%
16,CCCOc1ccc(/C(O)=C2/C(=O)C(=O)N(CCCOC)C2c2cccnc2)cc1 (stereo not shown),-5.91%
17,CCCCCOP(=O)(OCCCCC)C1(NS(=O)(=O)c2ccccc2)C=CC(=O)c2ccccc21 (stereo not shown),9.76%
18,CC(C)C(CCN1C(=O)CCC1=O)C1CCOC(C)(C)C1 (stereo not shown),4.36%
19,O=C1C=C(c2ccccc2)CC(c2ccc(F)cc2)C1 (stereo not shown),-28.2%
20,CC(O)CC(C(=O)NNc1ccccc1)C(=O)NNc1ccccc1 (stereo not shown),21%
21,CCOc1ccc2nc(SCC(=O)N3CCN(C(=O)c4ccco4)CC3)sc2c1,-66.2%
22,Cc1cc[n+](-c2[nH]c(=O)sc2/C=N/N=C(\[O-])c2ccncc2)cc1,5.61%
23,O=c1[nH]n2cc(-n3cc([N+](=O)[O-])cn3)cnc2c1Br,10.6%

row,Structure (SMILES),"hERG current change (%, negative = inhibition) at 10uM"
1,O=C(Nc1ccc(F)c(Cl)c1)C1CCCN(C2=NS(=O)(=O)c3ccccc32)C1 (stereo not shown),-63%
2,COc1ccccc1C(=O)NC(CCSC)C(=O)NCC(c1cccs1)N(C)C (stereo not shown),2.41%
3,COc1ccc(Cc2nnc(SCC(=O)N3CCCC3)o2)cc1,2.54%
4,CCn1cnc2cc(NCc3ccc(N(C)C)cc3)ccc21,-8.28%
5,CN1CC=C(/C=C/c2ccc(-c3ccccc3)cc2)CC1.Cl,-50.1%
6,CCOC(=O)C1CCCN(Cc2nc(Cc3cccc(F)c3)no2)C1 (stereo not shown),-6.6%
7,COc1cc(OC)cc(C(=O)N[C@H](C(=O)OCC(=O)Nc2ccc(F)c(F)c2)C(C)C)c1,-8.85%
8,COc1ccc(C2=NOC(Cn3c(Cc4ccc(Cl)cc4)nc4c3c(=O)n(C)c(=O)n4C)C2)cc1 (stereo not shown),-22.1%
9,CCCCC(=O)NC(c1ccc(OC)c(OC)c1)c1c(O)ccc2ccccc12 (stereo not shown),-13.7%
10,CC(C)CN1CCC(=O)N(CCOc2ccccc2)CC1,13.1%
11,Cc1ccc(S(=O)(=O)N2CCN(C(=O)c3c(-c4ccccc4)noc3C)CC2)cc1C,1.83%
12,CC(=O)N=c1c(C#N)cc2c(=O)n3cccc(C)c3nc2n1Cc1ccco1,-35.3%
13,CC(Sc1nc2ccccc2c(=O)n1CC1CCCO1)C(=O)N(C)c1ccccc1 (stereo not shown),-41.6%
14,COc1ccc(-c2nnc(CSc3nc4ccccc4c(=O)n3CC3CCCO3)o2)cc1OC (stereo not shown),-49%
15,O=c1nc(-c2ccccc2)n(-c2ccccc2)[nH]1,1.69%
16,N#CC(c1cccc(C(F)(F)F)c1)(c1ncc(C(F)(F)F)cc1Cl)N1CCOCC1 (stereo not shown),4.46%
17,Nc1nc(Cl)cc(Sc2ccc(F)cc2)n1,7.51%
18,COc1ccc2[nH]c(C(=O)N3CCC(CO)(Cc4cccc(C(F)(F)F)c4)CC3)c(C)c2c1,7.98%
19,O=C(CSc1nnc(-c2ccco2)n1Cc1ccccc1)NCc1ccccc1,-51.8%
20,CCN(CC(=O)Nc1ccc(OC)cc1)C(=O)c1cc2c(s1)CCCCC2,16.3%
21,N#Cc1ccc(C(=O)OCCCc2cc3ccccc3c(=O)o2)cc1,-69.4%
22,COc1ccc(OCC(=O)N2CCC3(CC2)CC(=O)c2ccccc2O3)cc1,-88.9%
23,CCOC(=O)NNC(=S)Nc1c(C)n(C)n(-c2ccccc2)c1=O,4.89%
